# Reference: PubChem BioAssay (Tox21)
# Several values for one entry are separate records, joined by “and”; a condition that tells them apart may be missing. Equal entries are not always repeated. Results filed as inconclusive are left out. Where a call stands in place of a potency, no number is given. Where a structure was tested more than once in an assay, its records may differ in their call. Activity calls are given as the source filed them. The call rests on the fitted dose curve; in most records, active means well fitted curve in the direction sought with a large enough effect in the repeat runs; inconclusive means weak or mixed curves; inactive means no such curve, though single readings can be large; an effect the other way counts as inactive or inconclusive.
# Experiments:
# [1] = qHTS RealTime-Glo MT Cell Viability Assay in HepG2 cells - 40 hour (AID 1224870); further: nearly all actives have a fitted effect of over 50% in size; further: potency means the concentration at half of the fitted maximal effect
# Procedure, shortened: (§1)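 HepG2 cells mixed with RealTime-Glo MT reagents (NanoLuc plus cell-permeant prosubstrate) were seeded at 600 cells/well, incubated 5 h at 37 C/5% CO2, then pinned with compounds in DMSO; nonlytic luminescence tracked viability during 40 h treatment.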
# [2] = A CellTox Green Cytotoxicity Assay to monitor cytotoxicity in HEK293 cells - 40 hour (AID 1224871); further: nearly all actives have a fitted effect of over 45% in size; further: potency means the concentration at half of the fitted maximal effect
# Procedure, shortened: (§2)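 Cells (HEK293, 600/well) and dye reagent are dispensed together. After 5 h at 37 C, 23 nL compound is pinned in. Plates stay at 37 C for 40 h with fluorescence read at 0h, 8h, 16h, 24h, 32h and 40h.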
# [3] = qHTS RealTime-Glo MT Cell Viability Assay in HepG2 cells - 8 hour (AID 1224873); further: nearly all actives have a fitted effect of over 55% in size
# Procedure, shortened: as §1
# [4] = qHTS RealTime-Glo MT Cell Viability Assay in HEK293 cells - 40 hour (AID 1224874); conditions: RealTime-Glo luminescence; max response: stronger effect = lower value; further: nearly all actives have a fitted effect of over 50% in size; further: potency means the concentration at half of the fitted maximal effect
# Procedure, shortened: (§3)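 Real-time viability in HEK293: signal arises when living cells convert a prosubstrate for NanoLuc in the medium, so luminescence tracks viable cell number. Compound (23 nL, DMSO) added 5 h post-seeding; kinetic reads at 0–40 h, 37 C.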
# [5] = A CellTox Green Cytotoxicity Assay to monitor cytotoxicity in HEK293 cells - 24 hour (AID 1224875); further: nearly all actives have a fitted effect of over 45% in size; further: potency means the concentration at half of the fitted maximal effect
# Procedure, shortened: as §2
# [6] = qHTS RealTime-Glo MT Cell Viability Assay in HepG2 cells - 32 hour (AID 1224877); further: nearly all actives have a fitted effect of over 55% in size; further: potency means the concentration at half of the fitted maximal effect
# Procedure, shortened: (§4)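 Compound treatment began 5 h after plating HepG2 cells (600/well) with NanoLuc luciferase and prosubstrate. Plates stayed at 37 C for 40 h; luminescence was captured at six time points, 0 h through 40 h.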
# [7] = A CellTox Green Cytotoxicity Assay to monitor cytotoxicity in HepG2 cells - 40 hour (AID 1224879); further: nearly all actives have a fitted effect of over 40% in size; further: potency means the concentration at half of the fitted maximal effect
# Procedure, shortened: (§5)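 Cells and non-lytic dye reagent are dispensed together (600 HepG2 cells/well) and incubated 5 h before DMSO compound transfer. Kinetic fluorescence is then recorded in the same wells during 40 h at 37 C.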
# [8] = qHTS RealTime-Glo MT Cell Viability Assay in HEK293 cells - 0 hour (AID 1224880); further: top concentration of the series differs between compounds; nearly all actives have a fitted effect of over 45% in size
# Procedure, shortened: as §3
# [9] = A CellTox Green Cytotoxicity Assay to monitor cytotoxicity in HEK293 cells - 32 hour (AID 1224881); further: nearly all actives have a fitted effect of over 40% in size; further: potency means the concentration at half of the fitted maximal effect
# Procedure, shortened: as §2
# [10] = A CellTox Green Cytotoxicity Assay to monitor cytotoxicity in HepG2 cells - 0 hour (AID 1224882); further: nearly all actives have a fitted effect of over 35% in size
# Procedure, shortened: as §5
# [11] = A CellTox Green Cytotoxicity Assay to monitor cytotoxicity in HepG2 cells - 32 hour (AID 1224883); further: nearly all actives have a fitted effect of over 50% in size; further: potency means the concentration at half of the fitted maximal effect
# Procedure, shortened: as §5
# [12] = A CellTox Green Cytotoxicity Assay to monitor cytotoxicity in HEK293 cells - 8 hour (AID 1224884); further: nearly all actives have a fitted effect of over 35% in size
# Procedure, shortened: as §2
# [13] = qHTS RealTime-Glo MT Cell Viability Assay in HepG2 cells - 16 hour (AID 1224885); further: nearly all actives have a fitted effect of over 50% in size; further: potency means the concentration at half of the fitted maximal effect
# Procedure, shortened: as §4
# [14] = qHTS RealTime-Glo MT Cell Viability Assay in HEK293 cells - 24 hour (AID 1224886); further: nearly all actives have a fitted effect of over 50% in size; further: potency means the concentration at half of the fitted maximal effect
# Procedure, shortened: (§6)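 Quantitative high-throughput screen of the Tox21 10K library in HEK293: cells and RealTime-Glo reagents plated together, compound added at 5 h, luminescence monitored through 40 h at 37 C.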
# [15] = qHTS RealTime-Glo MT Cell Viability Assay in HEK293 cells - 8 hour (AID 1224887); further: nearly all actives have a fitted effect of over 50% in size; further: potency means the concentration at half of the fitted maximal effect
# Procedure, shortened: as §3
# [16] = A CellTox Green Cytotoxicity Assay to monitor cytotoxicity in HEK293 cells - 16 hour (AID 1224888); further: nearly all actives have a fitted effect of over 35% in size
# Procedure, shortened: as §2
# [17] = qHTS RealTime-Glo MT Cell Viability Assay in HepG2 cells - 0 hour (AID 1224889); further: nearly all actives have a fitted effect of over 50% in size; further: potency means the concentration at half of the fitted maximal effect
# Procedure, shortened: as §4
# [18] = qHTS RealTime-Glo MT Cell Viability Assay in HEK293 cells - 16 hour (AID 1224872)
# Procedure, shortened: as §6
# [19] = A CellTox Green Cytotoxicity Assay to monitor cytotoxicity in HepG2 cells - 16 hour (AID 1224876); further: nearly all actives have a fitted effect of over 45% in size
# Procedure, shortened: as §5
# [20] = A CellTox Green Cytotoxicity Assay to monitor cytotoxicity in HepG2 cells - 24 hour (AID 1224878); further: nearly all actives have a fitted effect of over 45% in size; further: potency means the concentration at half of the fitted maximal effect
# Procedure, shortened: as §5
structure (smiles),measurement,setting,value
O=Cc1ccccc1O,Potency,[1],inactive
same,Potency,[2],inactive
same,Potency,[3],inactive
same,max response,[4],3.18% (inactive) and 0.0852% (inactive)
same,Potency,[5],inactive
same,Potency,[6],inactive
same,Potency,[7],inactive
same,Potency,[8],inactive
same,Potency,[9],inactive
same,Potency,[10],inactive
same,Potency,[11],inactive
same,Potency,[12],inactive
same,Potency,[13],inactive
same,Potency,[14],inactive
same,Potency,[15],inactive
same,Potency,[16],inactive
same,Potency,[17],inactive
C[C@]12CCC(=O)C=C1CC[C@@H]1[C@@H]2C(=O)C[C@@]2(C)[C@H]1CC[C@]2(O)C(=O)CO,Potency,[1],inactive
same,Potency,[2],inactive
same,Potency,[18],inactive
same,Potency,[5],inactive
same,Potency,[6],inactive
same,Potency,[7],inactive
same,Potency,[9],inactive
same,Potency,[10],inactive
same,Potency,[11],inactive
same,Potency,[12],inactive
same,Potency,[13],inactive
same,Potency,[14],inactive
same,Potency,[15],inactive
same,Potency,[16],inactive
same,Potency,[17],5.49 µM (active)
OC[C@H]1O[C@@H]2O[C@H]3[C@H](O)[C@@H](O)[C@@H](O[C@H]4[C@H](O)[C@@H](O)[C@@H](O[C@H]5[C@H](O)[C@@H](O)[C@@H](O[C@H]6[C@H](O)[C@@H](O)[C@@H](O[C@H]7[C@H](O)[C@@H](O)[C@@H](O[C@H]8[C@H](O)[C@@H](O)[C@@H](O[C@H]1[C@H](O)[C@H]2O)O[C@@H]8CO)O[C@@H]7CO)O[C@@H]6CO)O[C@@H]5CO)O[C@@H]4CO)O[C@@H]3CO,Potency,[1],inactive
same,Potency,[2],inactive
same,Potency,[3],inactive
same,max response,[4],3.33% (inactive)
same,Potency,[5],inactive
same,Potency,[19],inactive
same,Potency,[6],inactive
same,Potency,[7],inactive
same,Potency,[8],inactive
same,Potency,[9],inactive
same,Potency,[10],inactive
same,Potency,[11],inactive
same,Potency,[12],inactive
same,Potency,[13],inactive
same,Potency,[14],inactive
same,Potency,[16],inactive
same,Potency,[17],inactive
CC(C)CC(C)(O)C#CC(C)(O)CC(C)C (centres undefined),Potency,[1],inactive
same,Potency,[2],inactive
same,Potency,[3],inactive
same,max response,[4],-20.8% (inactive) and -13.4% (inactive)
same,Potency,[5],inactive
same,Potency,[19],inactive
same,Potency,[6],inactive
same,Potency,[20],inactive
same,Potency,[7],inactive
same,Potency,[8],inactive
same,Potency,[9],inactive
same,Potency,[10],inactive
same,Potency,[11],inactive
same,Potency,[12],inactive
same,Potency,[13],inactive
same,Potency,[14],inactive
same,Potency,[15],inactive
same,Potency,[16],inactive
same,Potency,[17],inactive
OCCO,Potency,[1],inactive
same,Potency,[2],inactive
same,Potency,[18],inactive
same,Potency,[5],inactive
same,Potency,[19],inactive
same,Potency,[6],inactive
same,Potency,[7],inactive
same,Potency,[8],inactive
same,Potency,[9],inactive
same,Potency,[10],inactive
same,Potency,[11],inactive
same,Potency,[12],inactive
same,Potency,[13],inactive
same,Potency,[14],inactive
same,Potency,[15],inactive
same,Potency,[16],inactive
same,Potency,[17],inactive
CCCCC/C=C/C=C/C=O,Potency,[1],inactive
same,Potency,[2],54.5 µM (active)
same,Potency,[18],inactive
same,Potency,[5],inactive
same,Potency,[6],inactive
same,Potency,[7],54.9 µM (active)
same,Potency,[8],inactive
same,Potency,[9],54.5 µM (active)
same,Potency,[10],inactive
same,Potency,[11],54.5 µM (active) and 54.9 µM (active)
same,Potency,[12],inactive
same,Potency,[13],inactive
same,Potency,[14],inactive
same,Potency,[15],inactive
same,Potency,[16],inactive
same,Potency,[17],inactive
Nc1ncnc2nc[nH]c12,Potency,[1],inactive
same,Potency,[2],inactive
same,Potency,[3],inactive
same,max response,[4],0.881% (inactive) and 2.65% (inactive)
same,Potency,[5],inactive
same,Potency,[6],inactive
same,Potency,[7],inactive
same,Potency,[8],inactive
same,Potency,[9],inactive
same,Potency,[10],inactive
same,Potency,[11],inactive
same,Potency,[12],inactive
same,Potency,[13],inactive
same,Potency,[14],inactive
same,Potency,[15],inactive
same,Potency,[16],inactive
same,Potency,[17],inactive
CC(=O)Oc1ccccc1C(=O)Nc1ncc([N+](=O)[O-])s1,Potency,[1],inactive
same,Potency,[2],inactive
same,Potency,[3],inactive
same,Potency,[5],inactive
same,Potency,[19],inactive
same,Potency,[6],inactive
same,Potency,[7],11.2 µM (active)
same,Potency,[8],inactive
same,Potency,[9],inactive
same,Potency,[10],inactive
same,Potency,[11],inactive
same,Potency,[12],inactive
same,Potency,[13],inactive
same,Potency,[16],inactive
same,Potency,[17],inactive
COC(=O)c1ccccc1,Potency,[1],inactive
same,Potency,[2],inactive
same,Potency,[4],12.3 µM (active)
same,max response,[4],7.68% (inactive)
same,Potency,[5],inactive
same,Potency,[19],inactive
same,Potency,[6],inactive
same,Potency,[20],inactive
same,Potency,[7],inactive
same,Potency,[8],inactive
same,Potency,[9],inactive
same,Potency,[10],inactive
same,Potency,[11],inactive
same,Potency,[12],inactive
same,Potency,[13],inactive
same,Potency,[14],inactive and 12.3 µM (active)
same,Potency,[15],inactive
same,Potency,[16],inactive
same,Potency,[17],inactive
C#C[C@]1(O)CC[C@H]2[C@@H]3CCc4cc(OC)ccc4[C@H]3CC[C@@]21C,Potency,[1],inactive
same,Potency,[4],24.5 µM (active) and 19 µM (active)
same,Potency,[5],inactive
same,Potency,[19],inactive
same,Potency,[6],inactive
same,Potency,[8],inactive
same,Potency,[10],inactive
same,Potency,[11],23.9 µM (active)
same,Potency,[12],inactive
same,Potency,[13],inactive
same,Potency,[14],34.7 µM (active) and 19 µM (active)
same,Potency,[16],inactive
same,Potency,[17],inactive
Brc1cc(Oc2cc(Br)c(Br)c(Br)c2Br)c(Br)c(Br)c1Br,Potency,[1],inactive
same,Potency,[2],inactive
same,Potency,[3],inactive
same,Potency,[5],inactive
same,Potency,[6],inactive
same,Potency,[20],inactive
same,Potency,[7],inactive
same,Potency,[8],inactive
same,Potency,[9],inactive
same,Potency,[10],inactive
same,Potency,[11],inactive
same,Potency,[12],inactive
same,Potency,[13],inactive
same,Potency,[14],inactive
same,Potency,[15],inactive
same,Potency,[16],inactive
same,Potency,[17],inactive
Cn1cnc([N+](=O)[O-])c1Sc1ncnc2nc[nH]c12,Potency,[1],inactive
same,Potency,[2],34.5 µM (active) and inactive
same,Potency,[4],20.5 µM (active) and 21.3 µM (active)
same,Potency,[6],inactive
same,Potency,[20],inactive
same,Potency,[7],54.5 µM (active) and inactive
same,Potency,[8],inactive
same,Potency,[9],30.7 µM (active) and inactive
same,Potency,[10],inactive
same,Potency,[11],54.5 µM (active) and inactive
same,Potency,[12],inactive
same,Potency,[13],inactive
same,Potency,[15],inactive
same,Potency,[16],inactive
same,Potency,[17],inactive
c1ccc2sc(SSN3CCOCC3)nc2c1,Potency,[1],inactive and 54.9 µM (active)
same,Potency,[2],38.8 µM (active) and 49 µM (active)
same,Potency,[4],19.5 µM (active) and 43.6 µM (active)
same,Potency,[5],38.8 µM (active)
same,Potency,[6],inactive and 49 µM (active)
same,Potency,[20],54.9 µM (active)
same,Potency,[7],54.8 µM (active) and 49 µM (active)
same,Potency,[8],inactive
same,Potency,[9],38.8 µM (active) and 54.9 µM (active)
same,Potency,[10],inactive
same,Potency,[11],54.8 µM (active) and 54.9 µM (active)
same,Potency,[12],inactive
same,Potency,[13],54.9 µM (active)
same,Potency,[14],38.8 µM (active) and 49 µM (active)
same,Potency,[15],48.9 µM (active)
same,Potency,[16],inactive
same,Potency,[17],inactive
